Assay results from PubChem BioAssay AID652115 (Broad Institute, 2013).
The whole screen tested about 330,000 compounds, of which about 3,800 (1.2%) were called active. The list comes from a sample in which actives are over-represented; it also holds similar structures and randomly drawn compounds. A number with no mark means an inactive call. No stated cut-off is given here; in the data, active means inhibition above about 15%; inconclusive means no clear call, values can overlap the other calls; inactive means below that.

Molecular target: NAD-dependent protein deacylase sirtuin-5, mitochondrial (Homo sapiens) (UniProt Q9NXA8)
Assay: blockers of sirtuin-5 deacylase activity – biochemical, fluorescence imaging, single point, set 5, primary screen (AID 652115)
Conditions: Purified SirT5, succinyl-peptide AMC, trypsin-coupled fluorescence; at 15 µM; hits give high values

Chain of NAD-dependent protein deacylase sirtuin-5, mitochondrial (Homo sapiens) (Q9NXA8 whole entry, looked up): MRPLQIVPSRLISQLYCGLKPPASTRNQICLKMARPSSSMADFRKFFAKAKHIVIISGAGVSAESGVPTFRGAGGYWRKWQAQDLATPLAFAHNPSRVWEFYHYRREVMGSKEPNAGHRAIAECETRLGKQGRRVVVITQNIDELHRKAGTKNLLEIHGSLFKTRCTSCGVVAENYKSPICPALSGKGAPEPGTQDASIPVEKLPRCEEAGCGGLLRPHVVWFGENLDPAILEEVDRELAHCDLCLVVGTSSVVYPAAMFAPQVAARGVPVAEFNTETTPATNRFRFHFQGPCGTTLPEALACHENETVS

Compound | inhibition
COc1ccc(CN(C)C[C@H]2Oc3c(NS(=O)(=O)c4ccccc4)cccc3C(=O)N([C@H](C)CO)C[C@@H]2C)cc1 | 6.84%
COc1ccc2c3c([nH]c2c1)[C@H](CO)N(C(=O)c1ccccc1)CC31CN(C(=O)Nc2cccc(F)c2)C1 | 1.05%
O=C(NCCc1ccc(F)cc1)c1ccc2nccnc2c1 | 16% (active)
C[C@H](CO)N1C[C@H](C)[C@H](CN(C)Cc2cncnc2)Oc2cc(-c3ccccc3F)ccc2S1(=O)=O | -2.9%
O=C(C[C@H]1C[C@@H]2c3cc(NC(=O)CC4CC4)ccc3O[C@@H]2[C@H](CO)O1)NCc1ccccn1 | -3.34%
C[C@@H]1CN([C@@H](C)CO)C(=O)c2cc(NC(=O)Nc3cccc4ccccc34)ccc2O[C@@H](C)CCCCO[C@@H]1CN(C)S(=O)(=O)c1ccc(Cl)cc1 | 18.7% (active)
C[C@@H]1CCCCO[C@H](CN(C)Cc2ccc(Cl)c(Cl)c2)[C@H](C)CN([C@@H](C)CO)C(=O)c2cc(NC(=O)CCC(F)(F)F)ccc2O1 | 11%
C[C@H]1CN([C@@H](C)CO)S(=O)(=O)c2ccc(-c3cccc(C#N)c3)cc2O[C@H]1CN(C)CC1CC1 | -0.017%
Cc1ccnc(NC(=O)c2ccc(Cl)c([N+](=O)[O-])c2)c1 | -6.51%
COCC(=O)N(C)C[C@H]1Oc2cc(C#CC(C)C)ccc2S(=O)(=O)N([C@H](C)CO)C[C@@H]1C | 3.27%
COc1ccc(CN(C)C[C@@H]2OCCCC[C@@H](C)Oc3ccc(NC(=O)Nc4ccc(C(F)(F)F)cc4)cc3C(=O)N([C@H](C)CO)C[C@H]2C)cc1 | 6.39%
CC1CCN(C(=S)c2cccc(O)c2)CC1 | 0.61%
CCCNC(=O)C[C@H]1CC[C@@H]2[C@H](COC[C@H](O)CN2CC2CCCCC2)O1 | -1.9%
C[C@@H]1CCCCO[C@@H](CN(C)Cc2ccc(Cl)c(Cl)c2)[C@H](C)CN([C@@H](C)CO)C(=O)c2cc(NS(C)(=O)=O)ccc2O1 | 11.8%
CCOC1=C2[C@@H](CN(S(=O)(=O)c3ccc(C)cc3)[C@H]2c2ccccc2F)[C@H]2C(=O)N(Cc3ccccc3)C(=O)[C@H]2C1 | 10.7%
Cc1cc([N+](=O)[O-])ccc1NC1CCCC1 | 21.2% (active)
COc1ccccc1-n1c(SCC(=O)Nc2cccc(C(=O)O)c2)nnc1-c1ccccc1O | 3.18%
COc1cccc(-c2cnc3c(c2)C(=O)N([C@@H](C)CO)C[C@H](C)[C@H](CN(C)C(C)=O)O3)c1 | 2.24%
CC(C)CC#Cc1ccc2c(c1)O[C@@H](CN(C)C(=O)Nc1ccccc1F)[C@@H](C)CN([C@@H](C)CO)S2(=O)=O | 18.7% (active)
COc1cccc(-c2ccc([C@H]3[C@H]4CN(C(=O)NC(C)C)CC(=O)N4[C@H]3CO)cc2)c1 | 1.38%
CC(C)c1nnc(NC(=O)CCC(=O)N2CCN(c3cccc(Cl)c3)CC2)s1 | 0.459%
COc1ccc(NC(=O)N2C[C@H](O)COC[C@H]3O[C@@H](CC(=O)NC4Cc5ccccc5C4)CC[C@@H]32)cc1 | -1.07%

Compound | inhibition
Cc1noc(C)c1NC(=O)N(C)C[C@@H]1Oc2cc(C#CCC(C)C)ccc2S(=O)(=O)N([C@H](C)CO)C[C@@H]1C | 10.8%
COc1ccc(NC(=O)c2ccccc2CC[N+](=O)[O-])cc1 | -2.27%
C[C@@H]1CN([C@@H](C)CO)C(=O)c2cc(-c3cncnc3)cnc2O[C@H]1CN(C)Cc1cncnc1 | 4.33%
Cc1noc(C)c1S(=O)(=O)N(C)C[C@H]1Oc2ccc(NC(=O)C3CCCCC3)cc2C(=O)N([C@H](C)CO)C[C@@H]1C | -3.3%
CC1=C(C(=O)N(C)C)CC(CC(=O)NCCN2CCOCC2)C(=O)N1Cc1ccccc1 (stereo unspecified) | -4.9%
CCOC(=O)c1c(-c2ccccc2)oc2cc(Br)c(O)cc12 | 0.164%
COc1ccc(NC(=O)N(C)C[C@@H]2OCCCC[C@H](C)Oc3ccc(NS(=O)(=O)c4cccs4)cc3C(=O)N([C@@H](C)CO)C[C@@H]2C)cc1 | -0.093%
O=[N+]([O-])c1ccc(N2CCOCC2)cc1 | -2.77%
C/C=C/c1ccccc1[C@@H]1[C@@H](CO)N(S(=O)(=O)c2cccc(F)c2)[C@H]1C#N | 2.5%
O=C(Cc1ccncc1)N[C@H]1CC[C@H](CCn2cc(-c3ccccc3F)nn2)O[C@@H]1CO | 25.2% (active)
Cc1nnc(SCC2=C(C(=O)O)N3C(=O)C(NC(=O)Cn4nc(C)c(Cl)c4C)C3SC2)s1 (stereo unspecified) | -1.34%
C[C@@H]1CN([C@H](C)CO)C(=O)c2cccc(NS(=O)(=O)c3ccc(F)cc3)c2O[C@@H]1CN(C)S(=O)(=O)c1ccccc1 | 3.68%
CC(=O)Nc1ccc(CNc2nc(NCCN(C)C)nc3cc(-c4ccccc4)sc23)cc1 | 2.52%
Cn1cnnc1SCC(=O)NNC(=O)COc1ccc(Br)cc1 | -1.96%
CC(C)NC(=O)Nc1ccc2c(c1)C(=O)N([C@@H](C)CO)C[C@H](C)[C@H](CN(C)S(=O)(=O)c1ccc(Cl)cc1)OCCCC[C@H](C)O2 | 4.57%
CCC(=O)N1CC(=O)N2[C@H](CO)[C@@H](c3ccc(-c4ccc(C(=O)N(C)C)cc4)cc3)[C@H]2C1 | -3.02%
CO[C@@H]1CN(C)C(=O)c2cc(NS(=O)(=O)c3cccc(F)c3)ccc2OC[C@@H](C)NC[C@@H]1C | -3.7%
O=C(C[C@@H]1CC[C@H](NC(=O)c2ccncc2)[C@@H](CO)O1)Nc1ccc(-c2ccccc2)cc1 | -3.04%
COc1ccc(CNC(=O)COC(=O)c2ccc(C)c(S(=O)(=O)N3CCOCC3)c2)cc1OC | -1.07%
COCOCCn1cc(CN2CCS(=O)(=O)N(Cc3ccc(-c4ccccc4)cc3)C(CC(C)C)C2=O)nn1 (stereo unspecified) | -0.714%
O=C(Nc1ccncc1)c1ccc([N+](=O)[O-])cc1Cl | -1.67%
O=C(C[C@H]1C[C@H]2c3cc(NC(=O)NC4CCCC4)ccc3O[C@H]2[C@H](CO)O1)NCCc1ccccc1 | -4.04%

Compound | inhibition
Cc1cc(N2C(=O)C(O)=C(C(=O)c3ccc(C)o3)C2c2ccc(OCc3ccccc3)cc2)no1 (stereo unspecified) | 19.4% (active)
CCS(=O)(=O)N1CC(=O)N2[C@H](CO)[C@@H](c3ccc(C#CC4CCCC4)cc3)[C@@H]2C1 | -0.752%
CO[C@@H]1CN(C)C(=O)c2ccc(NC(=O)Nc3cc(F)ccc3F)cc2OC[C@@H](C)N(C)C[C@@H]1C | 4.44%
O=C(C[C@@H]1CC[C@@H]2[C@H](COC[C@H](O)CN2S(=O)(=O)c2ccc(Oc3ccccc3)cc2)O1)NCCN1CCCCC1 | -3.74%
COc1ccc(S(=O)(=O)NCCc2c[nH]c3ccccc23)cc1OC | 21.4% (active)
N#C[C@H]1[C@@H](c2ccccc2C2=CCCCC2)[C@H](CO)N1C(=O)c1ccccn1 | 2.41%
C=C(C)COc1ccc(-c2ncncc2-c2ccc(OC)cc2)c(O)c1 | 24.8% (active)
Cc1ccc(S(=O)(=O)Nc2ccc3c(c2)C(=O)N([C@H](C)CO)C[C@H](C)[C@H](CN(C)S(=O)(=O)c2ccc(F)cc2)OCCCC[C@@H](C)O3)cc1 | 4.66%
C[C@H]1CN([C@@H](C)CO)C(=O)c2cc(-c3cccc(F)c3)cnc2O[C@@H]1CN(C)C(=O)c1ccccn1 | 0.073%
COc1cc(OC)c(S(=O)(=O)Nc2ccccc2C(=O)O)cc1S(=O)(=O)Nc1ccccc1C(=O)O | 0.719%
COc1ccc(Cl)cc1NC(=O)COC(=O)c1ccc(Br)o1 | 21% (active)
CC=Cc1ccc2n(c1=O)C[C@H]1[C@H](CO)[C@@H](C(=O)N3CCCCC3)N(Cc3ccccn3)[C@@H]21 (mixture of isomers) | 3.91%
CCCC(=O)N1CC2(C1)CN(C(=O)Nc1cccc(F)c1)[C@@H](CO)c1c2c2ccc(OC)cc2n1C | 7.29%
COc1ccc(Br)cc1/C=N/Nc1ccc(S(=O)(=O)Nc2ccccc2C(=O)O)cc1[N+](=O)[O-] | 47.2% (active)
C[C@@H]1CCCCO[C@H](CN(C)Cc2ccc(C(F)(F)F)cc2)[C@@H](C)CN([C@@H](C)CO)C(=O)c2cc(NC(=O)c3ccncc3)ccc2O1 | 15.9% (active)
C[C@@H]1CN([C@H](C)CO)C(=O)c2cccc(NS(=O)(=O)c3ccc(Cl)cc3)c2O[C@H]1CN(C)Cc1ccc(C(F)(F)F)cc1 | 2.17%
COCCNc1nc(NCc2ccc(NC(C)=O)cc2)c2sccc2n1 | 16.4% (active)
C[C@H]1CN([C@@H](C)CO)C(=O)c2cc(NC(=O)Nc3ccc4c(c3)OCO4)ccc2O[C@@H]1CN(C)CC1CCCCC1 | 6.87%
CCNC(=O)Nc1ccc2c(c1)C(=O)N(C)[C@H]1CC[C@H](CC(=O)NCC3CCCCC3)O[C@@H]1CO2 | 3.92%
O=[N+]([O-])c1ccc2c(c1)Nc1nc3ccccc3nc1N2 | 1.03%
COC(=O)COc1cccc2c(=O)n(CC(=O)NCc3ccccc3)ccc12 | -3.93%
O=C(C[C@@H]1C[C@H]2c3cc(NC(=O)C4CCC4)ccc3O[C@H]2[C@@H](CO)O1)NCc1ccc2c(c1)OCO2 | 5.03%
